Measured values as given in PubChem BioAssay AID1159580 (chemical genetic matrix, 2015).
Out of some 5,500 compounds screened, about 2,000 (36%) were called active. About 18% were inconclusive and are not listed. No stated cut-off is given here; in the data, active means normalized growth mostly below about 0.91 (no sharp cut-off); inconclusive means no clear call, values can overlap the other calls; inactive means mostly above about 0.92. This is one part of the list.

Assay: chemical genetic growth profiling, strain panel (AID 1159580);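 further: tested at 20 µM; growth read once vehicle control cultures reached saturation at 30 °C; 1 = growth at the plate median or of vehicle wells; lower values mean less growth of the strain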
Details: S. cerevisiae deletion strains, growth OD

Measured: normalized growth

CC(C)c1cccc(O)c(=O)c1
active: locus YAL021C, strain ccr4, active compounds read low 0.0678 | locus YAL026C, strain drs2, active compounds read low 0.0622 | locus YAL030W, strain snc1, active compounds read low 0.0616 | locus YBL061C, strain skt5, active compounds read low 0.0689 | locus YBR009C, strain hhf1, active compounds read low 0.0635 | locus YBR023C, strain chs3, active compounds read low 0.0691 | locus YBR171W, strain sec66, active compounds read low 0.0935 | locus YBR231C, strain swc5, active compounds read low 0.0694 | locus YBR279W, strain paf1, active compounds read low 0.0689 | locus YCL011C, strain gbp2, active compounds read low 0.0593 | locus YCL016C, strain dcc1, active compounds read low 0.0739 | locus YCL069W, strain vba3, active compounds read low 0.0926 | locus YCR088W, strain abp1, active compounds read low 0.0649 | locus YDL005C, strain med2, active compounds read low 0.0881 | locus YDL040C, strain nat1, active compounds read low 0.0703 | locus YDR001C, strain nth1, active compounds read low 0.0642 | locus YDR069C, strain doa4, active compounds read low 0.0633 | locus YDR137W, strain rgp1, active compounds read low 0.0985 | locus YDR159W, strain sac3, active compounds read low 0.0917 | locus YDR195W, strain ref2 0.166 | locus YDR297W, strain sur2, active compounds read low 0.0622 | locus YDR334W, strain swr1, active compounds read low 0.0664 | locus YDR335W, strain msn5, active compounds read low 0.0638 | locus YDR392W, strain spt3, active compounds read low 0.0887 | locus YEL003W, strain gim4, active compounds read low 0.0581 | locus YEL037C, strain rad23, active compounds read low 0.0615 | locus YEL061C, strain CIN8 (second series), active compounds read low 0.0653 | locus YER015W, strain faa2, active compounds read low 0.0615 | locus YER016W, strain bim1, active compounds read low 0.067 | locus YER111C, strain swi4, active compounds read low 0.0815 | locus YER155C, strain BEM2 (second series), active compounds read low 0.0927 | locus YFR010W, strain ubp6, active compounds read low 0.072 | locus YGL167C, strain pmr1, active compounds read low 0.091 | locus YGL173C, strain kem1, active compounds read low 0.0718 | locus YGL227W, strain vid30, active compounds read low 0.0687 | locus YGL240W, strain doc1, active compounds read low 0.0871 | locus YGL253W, strain hxk2, active compounds read low 0.0611 | locus YHR013C, strain ard1, active compounds read low 0.113 | locus YHR027C, strain rpn1, active compounds read low 0.0609 | locus YHR030C, strain SLT2, active compounds read low 0.126 | locus YHR079C, strain IRE1, active compounds read low 0.146 | locus YHR142W, strain chs7, active compounds read low 0.0743 | locus YJL092W, strain hpr5, active compounds read low 0.0677 | locus YJL095W, strain BCK1 (second series), active compounds read low 0.0581 | locus YJL095W, strain BCK1, active compounds read low 0.145 | locus YJL115W, strain asf1, active compounds read low 0.0902 | locus YJL129C, strain trk1, active compounds read low 0.0856 | locus YJL154C, strain vps35, active compounds read low 0.0621 | locus YJL164C, strain tpk1, active compounds read low 0.0686 | locus YJL166W, strain qcr8, active compounds read low 0.0625 | locus YJR066W, strain TOR1, active compounds read low 0.0572 | locus YKL160W, strain elf1, active compounds read low 0.0788 | locus YKR026C, strain gcn3, active compounds read low 0.0743 | locus YKR091W, strain srl3, active compounds read low 0.0697 | locus YLL001W, strain dnm1, active compounds read low 0.0706 | locus YLL026W, active compounds read low 0.0634 | locus YLL041C, strain sdh2, active compounds read low 0.0616 | locus YLR027C, strain aat2, active compounds read low 0.0581 | locus YLR113W, strain HOG1, active compounds read low 0.217 | locus YLR221C, strain rsa3, active compounds read low 0.059 | locus YLR258W, strain gsy2, active compounds read low 0.0639 | locus YLR262C, strain YPT6 (second series), active compounds read low 0.0819 | locus YLR320W, strain mms22, active compounds read low 0.0828 | locus YLR342W, strain FKS1, active compounds read low 0.0743 | locus YLR357W, strain rsc2, active compounds read low 0.136 | locus YLR370C, strain arc18, active compounds read low 0.0652 | locus YLR384C, strain iki3, active compounds read low 0.0711 | locus YML120C, strain ndi1, active compounds read low 0.0618 | locus YMR058W, strain fet3, active compounds read low 0.0629 | locus YMR125W, strain sto1, active compounds read low 0.0871 | locus YMR129W, active compounds read low 0.0613 | locus YMR205C, strain PFK2, active compounds read low 0.091 | locus YMR231W, strain pep5, active compounds read low 0.0803 | locus YNL071W, strain lat1, active compounds read low 0.0663 | locus YNL183C, strain NPR1, active compounds read low 0.0186 | locus YNL209W, strain ssb2, active compounds read low 0.0585 | locus YNL248C, strain rpa49, active compounds read low 0.0753 | locus YNL322C, strain KRE1 (second series), active compounds read low 0.068 | locus YNR049C, strain mso1, active compounds read low 0.0605 | locus YOR001W, strain rrp6, active compounds read low 0.0684 | locus YOR070C, strain gyp1, active compounds read low 0.123 | locus YOR080W, strain dia2, active compounds read low 0.0682 | locus YOR083W, strain WHI5, active compounds read low 0.0692 | locus YOR106W, strain vam3, active compounds read low 0.0676 | locus YOR231W, strain MKK1, active compounds read low 0.134 | locus YOR265W, strain rbl2, active compounds read low 0.0639 | locus YOR270C, strain vph1, active compounds read low 0.101 | locus YOR290C, strain snf2, active compounds read low 0.0651 | locus YPL051W, strain arl3, active compounds read low 0.0708 | locus YPL078C, strain atp4, active compounds read low 0.0754 | locus YPL106C, strain sse1, active compounds read low 0.111 | locus YPL240C, strain hsp82, active compounds read low 0.0667 | locus YPL256C, strain CLN2, active compounds read low 0.121
